Calls of active or inactive are those of the source.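 The calls were made as follows, unless noted: active = inhibition above 20% together with a positive visual image hit; inconclusive = visual image hit but inhibition not above 20%; inactive = no visual image hit.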
Experiments:
[1] = inhibitors of TNFa-induced NFkB p65 translocation, primary screen, imaging, HUVEC, MLSMR starter and 10KST1 sets (AID 438); settings: HUVEC TNFa-induced p65 nuclear translocation; cell count: measured here: nuclei count (cytotoxicity indicator), at 2.08 µM; inhibition: at 2 µM, stronger effect = higher value, 0% TNFa-plus-vehicle, 100% no-TNFa wells;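 also: compound added about 3h40 before a 20 min TNFalpha stimulation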;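 as to inhibition: signal is the nuclear over cytoplasmic p65 intensity ratio per well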
[2] = inhibitors of mutant huntingtin aggregation, primary screen, imaging, exon1htt(103Q)mCFP cells, high-content imaging (AID 483;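 active = visual image review flags a hit and inhibition of aggregation exceeds 20%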;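 also: compound exposure lasted 3 days before fixation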;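 as to nuclei count: percent of the per-plate median nuclei count of sample wells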); settings: exon1htt(103Q)mCFP cell line, aggregate imaging, at 2 µM; inhibition of aggregation: stronger effect = higher value; nuclei count: measured here: cell count, toxicity
[3] = inhibitors of E-selectin induction by TNFa, primary screen, imaging, HUVEC, immunofluorescence, MLSMR starter and 10KST1 sets (AID 487;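 active = visually confirmed hit in the image check and inhibition above 20%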;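 as to inhibition: signal is fraction of cell area covered by stained E-selectin grains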;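 as to nuclei count: 100% = median nuclei count of all wells on the same plate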); settings: HUVEC TNFalpha-induced E-selectin immunofluorescence imaging, at 2 µM; inhibition: stronger effect = higher value; nuclei count: measured here: cell number, toxicity
[4] = target: Voltage-gated potassium channel subunit beta-2 (Rattus norvegicus) (UniProt P62483); assay: KvBeta enzyme negative modulators, primary screen, biochemical, NADPH fluorescence (AID 622;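 active = fluorescence slope higher than the sample average by over 3 SD, cut at about -0.22 in these data, passing the limit was not always enough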;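 also: slope of raw intensity against log time taken from 70 to 1610 s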); settings: recombinant KvBeta, 4-cyanobenzaldehyde reduction, at 10 µM, stronger effect = higher value
[5] = target: Voltage-gated potassium channel subunit beta-2 (Rattus norvegicus) (UniProt P62483); assay: KvBeta positive modulators, primary screen, biochemical, NADPH fluorescence (AID 623;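 active = NADPH fluorescence slope more negative than the mean of all samples by about 3 SD, 99.7% confidence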;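 also: fluorescence intensity change per second fitted from 20 to 320 s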); settings: Recombinant KvBeta, NADPH fluorescence decrease slope, 10 min; at 10 µM; stronger effect = lower value
[6] = target: Alpha-2C adrenergic receptor (Homo sapiens) (UniProt P18825); assay: modulators of alpha2C/GIRK thallium flux, primary screen, cell-based, HEK293 alpha2C/GIRK1/2 (AID 624;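 active = fluorescence slope after compound addition differing from the mean of all screened samples at 99.7% confidence, in either direction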;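 also: slope of fluorescence ratio to pre-addition baseline per second over 15 to 24 s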); settings: thallium flux BTC fluorescence, at 10 µM, actives lie on both sides
[7] = inhibitors of Sendai virus-induced IRF3 signaling, primary screen, TLR/RLR signaling modifier project, cell-based, Sendai virus stimulus, luciferase, 10K MLSCN set (AID 602276;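 active = inhibition at or above 50% at 10 µM; inactive = inhibition below 50%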;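 also: firefly luciferase from ISG56 promoter only with Renilla not read in this screen; 0% = Sendai virus plus DMSO and 100% = medium plus DMSO without virus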); settings: HEK293 RL24 IRF3 luciferase reporter, at 10 µM, stronger effect = higher value
[8] = inhibitors of poly I:C-induced TLR3 signaling, primary screen, cell-based, poly I:C stimulus, luciferase, 10K MLSCN set (AID 602277;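 active = inhibition of the reporter signal at or above 50%; inactive = inhibition below 50%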); settings: HEK293-TLR3 RL24 IRF3 luciferase reporter, at 10 µM, stronger effect = higher value

Voltage-gated potassium channel subunit beta-2 (Rattus norvegicus), sequence (P62483 whole entry, looked up): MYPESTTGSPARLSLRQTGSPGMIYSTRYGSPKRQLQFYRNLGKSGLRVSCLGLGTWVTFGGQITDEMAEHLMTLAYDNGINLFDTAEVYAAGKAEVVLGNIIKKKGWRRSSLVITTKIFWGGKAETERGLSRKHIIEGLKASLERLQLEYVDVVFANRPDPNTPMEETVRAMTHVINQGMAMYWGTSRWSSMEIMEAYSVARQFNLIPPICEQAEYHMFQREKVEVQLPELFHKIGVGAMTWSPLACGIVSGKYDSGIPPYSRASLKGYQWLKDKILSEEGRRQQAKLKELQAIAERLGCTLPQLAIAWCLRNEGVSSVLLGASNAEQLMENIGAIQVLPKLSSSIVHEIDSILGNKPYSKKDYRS
Alpha-2C adrenergic receptor (Homo sapiens), sequence (P18825 whole entry, looked up): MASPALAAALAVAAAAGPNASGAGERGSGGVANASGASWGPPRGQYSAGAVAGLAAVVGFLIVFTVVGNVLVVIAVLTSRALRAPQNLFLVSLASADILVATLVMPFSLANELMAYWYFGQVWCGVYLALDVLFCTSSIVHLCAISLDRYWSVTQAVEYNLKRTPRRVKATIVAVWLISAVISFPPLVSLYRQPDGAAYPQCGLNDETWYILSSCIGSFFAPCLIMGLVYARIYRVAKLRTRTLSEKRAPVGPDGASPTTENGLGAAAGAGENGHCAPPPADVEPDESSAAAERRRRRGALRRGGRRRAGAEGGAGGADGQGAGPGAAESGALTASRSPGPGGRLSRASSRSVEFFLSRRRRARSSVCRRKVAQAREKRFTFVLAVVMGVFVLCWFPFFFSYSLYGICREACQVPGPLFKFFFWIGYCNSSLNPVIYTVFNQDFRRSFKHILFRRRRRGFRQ

In the case of `O=C(c1ccccc1)c1ccncc1`, the cell count [1] is reported as 391, the inhibition [1] is reported as 7% (inactive) and the inhibition of aggregation [2] is reported as -9.4% (inactive). The nuclei count [2] was 103%, the inhibition [3] was -5.9% (inactive) and the nuclei count [3] was 119%. For the same compound, the fluorescence slope [4] was -0.399 (inactive), the NADPH fluorescence slope [5] was -2.9e-05 (inactive) and the slope [6] was 0.0031 (inactive). The inhibition [7] was 19% (inactive) and the inhibition [8] was 27.8% (inactive).
For `COc1cc(NC(=O)c2cc(CC(C)C)on2)c(OC)cc1Cl`, the cell count [1] was 558, the inhibition [1] was -6% (inactive) and the inhibition of aggregation [2] was 13.1% (inactive). For the same compound, the nuclei count [2] was 95.8%, the inhibition [3] was -15.3% (inactive) and the nuclei count [3] was 106%. The fluorescence slope [4] was -0.575 (inactive), the NADPH fluorescence slope [5] was 5.1e-07 (inactive) and the slope [6] was 0.00662 (inactive). For the same compound, the inhibition [7] was 10.7% (inactive) and the inhibition [8] was 46.6% (inactive).
With `COC(=O)c1c(NC(=O)CSc2nnnn2C)sc(C)c1C` the cell count [1] was 446, the inhibition [1] was -0.5% (inactive) and the inhibition of aggregation [2] was -4.7% (inactive). For the same compound, the nuclei count [2] was 95.6%, the inhibition [3] was 30.9% (inactive) and the nuclei count [3] was 101%. For the same compound, the fluorescence slope [4] was -0.374 (inactive), the NADPH fluorescence slope [5] was -3.1e-05 (inactive) and the slope [6] was 0.00478 (inactive). For the same compound, the inhibition [7] was -19% (inactive) and the inhibition [8] was -14.9% (inactive).
In the case of `Cc1ccc(OCC(O)CN2C(=O)NC(C)(C)C2=O)cc1C` (centres undefined), the cell count [1] is reported as 673, the inhibition [1] is reported as -2.9% (inactive) and the inhibition of aggregation [2] is reported as -21.4% (inactive). For the same compound, the nuclei count [2] was 107%, the inhibition [3] was -19.6% (inactive) and the nuclei count [3] was 112%. For the same compound, the fluorescence slope [4] was -0.537 (inactive), the NADPH fluorescence slope [5] was -2.6e-05 (inactive) and the slope [6] was 0.00799 (inactive). For the same compound, the inhibition [7] was 5.76% (inactive) and the inhibition [8] was 24.9% (inactive).
With `O=C(Cn1cnc2ccccc2c1=O)NCCC(=O)N1CCN(c2ccccc2)CC1` the cell count [1] was 383, the inhibition [1] was -10.7% (inactive) and the inhibition of aggregation [2] was 8.8% (inactive). For the same compound, the nuclei count [2] was 99.4%, the inhibition [3] was 12.8% (inactive) and the nuclei count [3] was 95.3%. For the same compound, the fluorescence slope [4] was -0.405 (inactive), the NADPH fluorescence slope [5] was -9.9e-05 (inactive) and the slope [6] was 0.0056 (inactive). For the same compound, the inhibition [7] was 15.8% (inactive) and the inhibition [8] was 23.6% (inactive).
With `O=C(CSc1nnc(NC(=O)C2CCC2)s1)NC1CC1` the cell count [1] was 488, the inhibition [1] was 0.8% (inactive) and the inhibition of aggregation [2] was -8.1% (inactive). For the same compound, the nuclei count [2] was 66.2%, the inhibition [3] was -90.7% (inactive) and the nuclei count [3] was 106%. The fluorescence slope [4] was -0.313 (inactive), the NADPH fluorescence slope [5] was -4.2e-05 (inactive) and the slope [6] was 0.00536 (inactive). For the same compound, the inhibition [7] was 0.495% (inactive) and the inhibition [8] was -3.07% (inactive).
In the case of `Cc1cn2c(-c3ccc(Cl)cc3)nnc2s1`, the cell count [1] is reported as 752, the inhibition [1] is reported as -1.6% (inactive) and the inhibition of aggregation [2] is reported as 17.6% (inactive). For the same compound, the nuclei count [2] was 98%, the inhibition [3] was -81% (inactive) and the nuclei count [3] was 109%. For the same compound, the fluorescence slope [4] was -0.563 (inactive), the NADPH fluorescence slope [5] was -4.1e-05 (inactive) and the slope [6] was 0.00702 (inactive). The inhibition [7] was 6.2% (inactive) and the inhibition [8] was 12.3% (inactive).
In the case of `O=C1c2ccccc2C(Nc2ccc(-c3nc4ccccc4[nH]3)cc2)N1Cc1ccco1` (centres undefined), the cell count [1] is reported as 701, the inhibition [1] is reported as -6.8% (inactive) and the inhibition of aggregation [2] is reported as -10.2% (inactive). The nuclei count [2] was 87.9%, the inhibition [3] was -26.7% (inactive) and the nuclei count [3] was 108%. For the same compound, the fluorescence slope [4] was -0.589 (inactive), the NADPH fluorescence slope [5] was -2e-06 (inactive) and the slope [6] was 0.00641 (inactive). The inhibition [7] was -24% (inactive) and the inhibition [8] was -47.4% (inactive).
For `CN(C)c1ccc(CNn2cnnc2)cc1`, the cell count [1] was 499, the inhibition [1] was 4.4% (inactive) and the inhibition of aggregation [2] was 3.2% (inactive). For the same compound, the nuclei count [2] was 68.8%, the inhibition [3] was -50.6% (inactive) and the nuclei count [3] was 102%. The fluorescence slope [4] was -0.369 (inactive), the NADPH fluorescence slope [5] was 1.6e-05 (inactive) and the slope [6] was 0.00382 (inactive). For the same compound, the inhibition [7] was 5.14% (inactive) and the inhibition [8] was 16.1% (inactive).
With `COc1cc2c(cc1OC)-c1nnc(-c3cccs3)n1C(C)(C)C2` the cell count [1] was 814, the inhibition [1] was 1.2% (inactive) and the inhibition of aggregation [2] was -30.2% (inactive). For the same compound, the nuclei count [2] was 106%, the inhibition [3] was -58.9% (inactive) and the nuclei count [3] was 114%. The fluorescence slope [4] was -0.601 (inactive), the NADPH fluorescence slope [5] was -1.8e-05 (inactive) and the slope [6] was 0.00581 (inactive). The inhibition [7] was 6.77% (inactive) and the inhibition [8] was 18.5% (inactive).
For `Clc1ccc(C2=Nn3c(nnc3-c3n[nH]c4c3CCC4)SC2)cc1Cl`, the cell count [1] was 434, the inhibition [1] was 3% (inactive) and the inhibition of aggregation [2] was 1.5% (inactive). The nuclei count [2] was 101%, the inhibition [3] was 19.9% (inactive) and the nuclei count [3] was 95.9%. The fluorescence slope [4] was -0.498 (inactive), the NADPH fluorescence slope [5] was 1.2e-05 (inactive) and the slope [6] was 0.00652 (inactive). The inhibition [7] was 29.6% (inactive) and the inhibition [8] was 33% (inactive).
For `O=C(NCC(F)(F)F)Nc1cccnc1`, the cell count [1] was 309, the inhibition [1] was 6.5% (inactive) and the inhibition of aggregation [2] was -5.6% (inactive). The nuclei count [2] was 100%, the inhibition [3] was -117% (inactive) and the nuclei count [3] was 119%. The fluorescence slope [4] was -0.318 (inactive), the NADPH fluorescence slope [5] was -5.2e-05 (inactive) and the slope [6] was 0.00372 (inactive). The inhibition [7] was -2.55% (inactive) and the inhibition [8] was 3.81% (inactive).
For `COc1ccc(-c2[nH]nc3c2C(c2ccncc2)C(C#N)=C(N)O3)cc1` (centres undefined), the cell count [1] was 441, the inhibition [1] was 6% (inactive) and the inhibition of aggregation [2] was 2.5% (inactive). For the same compound, the nuclei count [2] was 113%, the inhibition [3] was -6.7% (inactive) and the nuclei count [3] was 100%. The fluorescence slope [4] was -0.31 (inactive), the NADPH fluorescence slope [5] was -4.4e-05 (inactive) and the slope [6] was 0.00483 (inactive). For the same compound, the inhibition [7] was 6.11% (inactive) and the inhibition [8] was 99% (active).
With `COc1ccc(N2CCN(Cc3nc4ccccc4c(=O)[nH]3)CC2)cc1` the cell count [1] was 683, the inhibition [1] was -4.7% (inactive) and the inhibition of aggregation [2] was -13.4% (inactive). The nuclei count [2] was 119%, the inhibition [3] was -72.3% (inactive) and the nuclei count [3] was 112%. The fluorescence slope [4] was -0.607 (inactive), the NADPH fluorescence slope [5] was -3.1e-07 (inactive) and the slope [6] was 0.00376 (inactive). For the same compound, the inhibition [7] was 10.6% (inactive) and the inhibition [8] was -9.48% (inactive).
